uPA surface inh: inhibitors of cell surface uPA generation; Potency, µM (top dose mostly 38.3 µM), most hits filed as inhibitors; cell surface uPA generation assay, qHTS; actives 0.31% (n = 330,000); active = well fitted inhibition curve with a large enough effect; inconclusive = small, poorly fitted or top-dose-only effect; inactive = no such curve, though single readings can be large or run the other way; tested in mouse RAW 264.7 cells; also: nearly all actives have a fitted effect of over 55% in size
HT1080 IDH1KD tx: toxicity to HT-1080 IDH1 knockdown cells (counter line). HT-1080 IDH1 knockdown viability, ATP luminescence, 48 h. Potency, µM (top dose mostly 46.1 µM), actives largely listed as cytotoxic. actives 2% (n = 360,000)
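Cytotoxicity counter-line: IDH1KD HT-1080, 48 h, CellTiter-Glo. Curves classed by r2, magnitude and activity.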
DT40 TDP1 no CPT: qHTS for Inhibitors of human tyrosyl-DNA phosphodiesterase 1 (TDP1): qHTS in cells in absence of CPT; DT40 Tdp1-/- hTDP1 cells, no CPT, ATP luminescence, 48 h; Potency, µM (top dose mostly 46.2 µM), usual class: inhibitors; actives 15% (n = 420,000); also: nearly all actives have a fitted effect of over 55% in size
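A cellular qHTS used chicken DT40 cells lacking endogenous Tdp1 but carrying stably transfected human TDP1. Compounds were applied without camptothecin, and cell growth kinetics were judged by ATP-dependent luminescence after ≥48 hr.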
HT1080NT lethal: kills 2HG-producing HT-1080-NT fibrosarcoma cells; Potency, µM (highest dose often 46.1 µM), most hits filed as cytotoxic; AID 686970; HT-1080-NT fibrosarcoma viability, CellTiter-Glo ATP luminescence, 48 h; actives 1.6% (n = 360,000);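 also: NT is the 2HG producing partner of a matched IDH1 knockdown line; nearly all actives have a fitted effect of over 55% in size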
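Viability of the 2HG-overproducing fibrosarcoma line after 48 hours of compound exposure at 37 degrees C was determined by luminescence with CellTiter-Glo, and concentration-effect curves were then fitted and categorized.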
IL1B secr inh: inflammasome signaling inhibition, IL-1 beta readout; THP-1 LPS/ATP IL-1B secretion, AlphaLISA, 16 h; stronger effect = lower value; activity change, % at 57.5 µM; actives 4.7% (n = 360,000); in the data active = activity change below about -50%; inconclusive = mostly about -30% to -49%
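Secreted IL-1B measured by AlphaLISA bead assay after 16 h compound exposure of THP-1 cells; compounds (final up to 57.5 uM) added 1 h before LPS (250 ng/mL) and ATP (1.25 mM) stimulation; lower signal means less secretion.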
DT40 TDP1 CPT: DT40-hTDP1 cell growth loss with CPT | actives 12% (n = 420,000) | AID 686979 | chicken DT40 Tdp1-/-;hTDP1 cells + 20 nM CPT, ATP luminescence, 48 h | Potency, µM (titrated, usually from 46.2 µM), hits mostly inhibitors; also: nearly all actives have a fitted effect of over 55% in size
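Cell growth measured by CellTiter-Glo luminescence after a minimum 48 h, 37 C compound exposure with 20 nM CPT in Tdp1-knockout DT40 cells stably expressing hTDP1, seeded 400/well; qHTS titration format.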
Hits are given with their value; n = inactive; u = inconclusive; x = not tested or not shown; [ ] = remark or other dose. A selection: hits, their analogues and other compounds. The true share with any hit is near 19%. Unless noted, calls follow the shape of the dose curve; as a rule, active = well fitted curve in the direction sought with a large enough effect; inconclusive = small, poorly fitted or top-dose-only effect, or another doubt; inactive = no such curve, though single readings can be large; an effect the other way counts as inactive or inconclusive.

SMILES | uPA surface inh | HT1080 IDH1KD tx | DT40 TDP1 no CPT | HT1080NT lethal | IL1B secr inh | DT40 TDP1 CPT
Fc1ccccc1-c1nc(NCC2CC2)nc2ccsc12 | x | n | u | n | n | u
Cc1ccc(OCC(=O)Nc2cccc(S(=O)(=O)N3CCCC3)c2)cc1C | x | n | u | n | n | n
COc1ccc(CCN2Cc3c(N)cccc3C2=O)cc1OC | n | u | n | n | n | n
Cc1ccc(NC(=O)COc2coc(CN3CCc4ccccc43)cc2=O)c(C)c1 | n | n | 15µM | n | n | u
COc1ccc(NC(=O)C(OC(=O)Cn2cnc3c2c(=O)n(C)c(=O)n3C)c2ccccc2)cc1Cl (stereo not given) | n | n | n | n | n | n
O=C(Nc1ccc(C(F)(F)F)cc1)C1CCN(S(=O)(=O)c2ccc(N3CCCC3=O)cc2)CC1 | n | u | u | n | n | 2.6µM
CCOC(=O)[C@H]1[C@H]2COc3ccc(C)cc3[C@@H]2N2C(=O)c3ccccc3NC(=O)[C@@]12C | n | n | n | n | n | u
Cc1ccc(CSc2cn(CC(=O)N3CCCCC3)c3ccccc23)cc1 | x | x | 23µM | x | x | u
CCOc1ccc(CCNC(=O)c2ccc3c(c2)N(Cc2ccccc2F)C(=O)c2ccccc2S3=O)cc1OCC (stereo not given) | x | x | 23µM | x | x | u
COc1ccc2[nH]c3ccccc3c2c1 | n | n | n | n | n | n
C=CC[C@H](CC(=O)N(CCO)Cc1ccccc1)C(=O)N[C@H](COC(=O)[C@@H](CC=C)CC(=O)OC(C)(C)C)Cc1c[nH]c2ccccc12 | n | u | 16.4µM | u | -64.5 | 23.1µM
CCn1cc2nc(SCC(=O)Nc3ccc(OC)cc3OC)n(Cc3ccc(OC)cc3)c(=O)c2n1 | n | 5.2µM | 2.6µM | 3.7µM | n | 4.1µM
O=C(Cc1ccc(Cl)cc1)OCC(=O)N1CCCCCC1 | n | n | n | n | n | n
O=C(CN1C(=O)COc2ccc(Cl)cc21)Nc1ccccn1 | n | n | n | n | n | n
O=S1(=O)NC(CC2=CCCCC2)C2CCCCC2O1 (stereo not given) | n | n | n | n | n | 7.3µM
CCSc1ncc(Cl)c(C(=O)N(Cc2ccc(N(C)C)cc2)Cc2ccco2)n1 | x | x | 21µM | x | x | u
Cc1ccc(C2c3c(-c4ccccc4O)n[nH]c3C(=O)N2CCc2ccccc2)cc1 (stereo not given) | x | x | n | x | x | u
CN(C)S(=O)(=O)Oc1ccc(C(=O)Nc2cccc(Cl)c2)cc1 | n | n | n | n | u | n
Cc1noc(C)c1COc1ccc(C(=O)OCC(=O)N2CC3(C)CC2CC(C)(C)C3)cc1 (stereo not given) | n | n | 18.4µM | n | n | u
COc1ccc(-n2c(CNC(=O)c3ccccc3C(F)(F)F)nnc2SC)cc1 | x | x | n | x | x | n[9.04 µM]
C#CCN1C(=O)C2(OCCO2)c2ccccc21 | n | n | n | n | n | n
COc1ccc(N2CC(NC(=O)C(=O)c3c[nH]c4ccccc34)CC2=O)cc1 (stereo not given) | x | x | n | x | x | n
CCc1nc2ccc(C(=O)N(C)Cc3ccccc3)cn2c1N(CC)CCN(C)C | x | n | n | n | n | n
COC(=O)c1ccccc1NC(=O)CSc1nc2ccsc2c(=O)n1Cc1ccc(C(=O)O)cc1 | x | n | n | n | n | n
CN(C)C(=O)c1ccc(-c2cc3onc(-c4ccccc4)c3c(=O)n2C)cc1 | n | n | 16µM | n | n | u
SMILES | uPA surface inh | HT1080 IDH1KD tx | DT40 TDP1 no CPT | HT1080NT lethal | IL1B secr inh | DT40 TDP1 CPT
Cc1cccc(C)c1NC(=O)Cn1nc(-c2ccc(Cl)s2)ccc1=O | n | n | n | n | n | n
COc1ccc(C2=NN(C(=O)CSc3nc4ccccc4s3)C(c3ccc(OC)cc3)C2)cc1 (stereo not given) | n | n | 12µM | n | n | 13µM
CCC(=O)C1=C(c2cccc(OC)c2)N(C(=O)CC)n2c(nnc2C2CCCCC2)S1 | x | x | 11.6µM | x | x | 8.2µM
Cc1cc(C)cc(NC(=O)C(=O)NCCc2sc(-c3cccc(F)c3)nc2C)c1 | x | x | n | x | x | n
Cc1ccccc1OCCn1cc(C(=O)O)c2ccccc21 | n | n | n | n | n | n
Cc1nc(-c2ccc(F)cc2)sc1CCNC(=O)c1cccs1 | x | x | u | x | x | 21µM
COc1cccc(C(=O)Nc2ccc3nc(N4CCC(C)CC4)cc(C)c3c2)c1 | x | x | 20.6µM | x | x | 11.6µM
Cc1ccc(NC(=O)C(=O)NCC(c2cccnc2)N2CCN(Cc3ccccc3)CC2)cc1F (stereo not given) | x | x | 5.8µM | x | x | 7.3µM
O=C(O)CSc1ncnc2c1sc1nc(-c3ccccc3)c3c(c12)CCC3 | n | n | u | n | n | n
Cc1ccc(C)c(OCc2cc(C(=O)N3CCc4sccc4C3)no2)c1 | n | n | 23µM | n | u | 16µM
Cc1ccc(OCC(=O)Nc2cccnc2Cl)cc1C | n | n | n | n | n | n
CN(C(=O)CSc1cc(Cl)ccc1Cl)C1CCS(=O)(=O)C1 (stereo not given) | n | n | n | n | n | n
COC(=O)CCCC1=CC2=C(c3ccccc3)C(=O)C(C)(OC(=O)C3CCCC3)C(=O)C2=CN1Cc1ccc2c(c1)OCO2 (stereo not given) | n | n | u | n | n | 23µM
COc1ccc(S(=O)(=O)N2CCOC23CCN(S(C)(=O)=O)CC3)cc1 | n | n | n | n | n | n
CCOC(=O)c1ccc(CNCc2ccccc2)cc1 | n | n | u | n | n | n
Cc1ccccc1Cn1c2ccccc2c2cnn(CC(=O)NCCc3ccc(Cl)cc3)c(=O)c21 | x | x | 18.4µM | x | x | u
COc1ccc2cc3cc(C(=O)NCc4cccs4)oc3nc2c1 | n | u | u | u | -54 | n
Cc1ccc(/C=N/NC(=O)CSc2nc3ccccc3c(=O)n2-c2ccccc2)s1 | n | n | n | n | n | n
COc1ccc(CC(=O)NCc2ccc3c(c2)CCN3C(=O)c2ccccc2)cc1OC | x | x | n | x | x | n
CCN1C(=O)c2ccccc2S(=O)c2ccc(C(=O)NCCN(CC(C)C)CC(C)C)cc21 (stereo not given) | n | n | 23µM | n | u | u
COc1ccc(CNC(=O)c2oc3c(c2C)-c2nn(Cc4ccc(Cl)cc4)cc2CC3)cc1 | x | x | 23µM | x | x | u
CC[N+](C)(CC)CCC(c1ccccc1)C1CCCCC1 (stereo not given) | n | n | u | n | n | 8.2µM
CC(=O)N1c2ccc(S(=O)(=O)N(C)c3cc(C)ccc3C)cc2CC1C (stereo not given) | n | n | 23µM | n | n | u
CC1CCC(NC(=O)c2nn(C)c3c2CSc2ccccc2-3)CC1 (stereo not given) | n | n | u | n | n | u

Screening data: PubChem, National Center for Advancing Translational Sciences (NCATS)
